PubChem BioAssay (NCI)
Compounds without any hit were thinned out: in the full panel of roughly 83,000, 20% have a hit.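 The endpoint reported here, percent growth, reads 100 for growth as untreated, 0 for no net growth and -100 for all cells dead.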 A number with no mark means an inactive call. The source made the active and inactive calls. How the source made its calls: active means growth percent below 10; inactive means the rest.

Assays:
Experiment in all cases: NCI-60 one-dose screen, 48 h (100 = growth as untreated, 0 = no growth, -100 = all killed)
Conditions in all cases: 10 µM unless noted
NCI-H23 lung = system: NCI-H23 lung
NCI-H226 lung = system: NCI-H226 lung
NCI-H322M lung = system: NCI-H322M lung
HOP-62 NSCLC = system: HOP-62 NSCLC
NCI-H460 lung = system: NCI-H460 lung
HOP-92 NSCLC = system: HOP-92 NSCLC
NCI-H522 lung = system: NCI-H522 lung
A549/ATCC NSCLC = system: A549/ATCC NSCLC
786-0 renal = system: 786-0 renal
COLO 205 colon = system: COLO 205 colon

| SMILES | growth (NCI-H23 lung) | growth (NCI-H226 lung) | growth (NCI-H322M lung) | growth (HOP-62 NSCLC) | growth (NCI-H460 lung) | growth (HOP-92 NSCLC) | growth (NCI-H522 lung) | growth (A549/ATCC NSCLC) | growth (786-0 renal) | growth (COLO 205 colon) |
| --- | --- | --- | --- | --- | --- | --- | --- | --- | --- | --- |
| COc1ccc(CNc2c3ccccc3nc3ccccc23)cc1 | 38.8% | 51.4% | 47.1% | 53.9% | 9.69% (active) | 24.6% | 53% | 28.9% | 32.4% | 11.6% |
| CC(C)=CCC[C@](C)(O)[C@H]1CC[C@]2(C)[C@@H]1CC[C@@H]1[C@@]3(C)C/C(=C/c4ccco4)C(=O)C(C)(C)[C@@H]3CC[C@]12C | 101% | 103% | 103% | 102% | 106% | 98.2% | 102% | 107% | 99.6% | 110% |
| CN(C)CCNC(=O)c1ccc(-c2nc3ccc4[nH]ncc4c3c3c2C2CCC3C2)cc1 (stereo not given) | 32.2% | 49.3% | 58.8% | 46.6% | 11.8% | 101% | -28.8% (active) | 14.2% | 28.3% | 18.6% |
| COC(=O)/C=C1/SC(=Nc2cccc(OC)c2)N(CCc2c[nH]c3ccc(O)cc23)C1=O | 76.1% | 89.6% | 95.2% | 69.8% | 61.3% | 50.4% | 54.3% | 87.3% | 74.3% | 106% |
| CCc1ccc(CCCC(=O)O)cc1 | 96.5% | 95.1% | 101% | 87% | 108% | 91.1% | 89.9% | 97.7% | 95.4% | 112% |
| COc1cc(-c2nccc3[nH]c(-c4ccc5cc[nH]c5c4)nc23)cc(OC)c1OC | 26.1% | 19.3% | 45% | -19.6% (active) | 2.58% (active) | -8.58% (active) | -59.5% (active) | -28.5% (active) | -56% (active) | -71.5% (active) |
| O=C(CSc1nc2sc3c(c2c(=O)n1-c1ccccc1)CCCCC3)N/N=C/c1cccc([N+](=O)[O-])c1 | 54.4% | 94.4% | 79% | 53% | 19.6% | 73.2% | 53.5% | 27.8% | 80.7% | 89.1% |
| C=C1C(=O)O[C@H]2[C@H]1CC/C(Cn1cc(-c3ccccc3)nn1)=C\CC[C@@]1(C)O[C@@H]21 | -23.6% (active) | -25.8% (active) | 89.2% | 79.3% | 51.8% | -69.9% (active) | -62% (active) | 33.8% | -78% (active) | -65.3% (active) |
| Cc1c(O)cc(-c2cnc(Nc3ccccc3)s2)c(O)c1C | 87.1% | 98.6% | 96.6% | 97.4% | 99.3% | -64.4% (active) | 83.4% | 93.1% | 107% | 107% |
| C=CCSc1nnc(NC(=O)CCl)s1 | 93.6% | 88.8% | 101% | 109% | 99.9% | 112% | 85.3% | 95.2% | 101% | 122% |
| Nc1n[nH]c2ccc([C@H]3[C@@H]4C5CCC(C5)[C@@H]4c4c(ccc5[nH]ncc45)N3S(=O)(=O)C3CC3)cc12 (stereo not given in full) | 16.3% | -16.9% (active) | 38.6% | 41.1% | 5.9% (active) | 67.7% | 7.23% (active) | 17.1% | 31.3% | -0.398% (active) |
| CSc1nc2ncc([N+](=O)[O-])c(=O)n2[nH]1 | 104% | 97% | 110% | 98.8% | 103% | 52.4% | 93.8% | 101% | 108% | 119% |
